Assay results: PubChem BioAssay AID1159580 (chemical genetic matrix, 2015)
In all, about 5,500 compounds went through this assay and about 2,000 (36%) were called active. Inconclusive results (about 18%) are left out. Cut-off read from the data, not from the text of the source: active = normalized growth mostly below about 0.91 (no sharp cut-off); inconclusive = no clear call, values can overlap the other calls; inactive = mostly above about 0.92. The list shows a part of the results.

Assay: chemical genetic growth profiling, strain panel (AID 1159580);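 note: tested at 20 µM; growth read once vehicle control cultures reached saturation at 30 °C; 1 = growth at the plate median or of vehicle wells; lower values mean less growth of the strain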
Settings: S. cerevisiae deletion strains, growth OD

Measured: normalized growth

Nc1ncnc2c1ncn2[C@@H]1O[C@H](COP(=O)(O)CP(=O)(O)OP(=O)(O)O)[C@H](O)C1O (stereo partly specified)
inactive: locus YAL040C, strain CLN3, active compounds read low 1.08 | locus YCL061C, strain MRC1 (second series), active compounds read low 0.999 | locus YDR363W, strain ESC2, active compounds read low 1 | locus YER002W, strain NOP16, active compounds read low 0.983 | locus YGR078C, strain PAC10, active compounds read low 1.02 | locus YJR075W, strain HOC1, active compounds read low 1.02 | locus YMR263W, strain SAP30, active compounds read low 1 | locus YNL175C, strain NOP13, active compounds read low 1 | locus YNL197C, strain WHI3, active compounds read low 1 | locus YNL224C, strain SQS1, active compounds read low 0.999 | locus YOR083W, strain WHI5 (second series), active compounds read low 1
